Results on nine compounds are retold here after PubChem BioAssay (NCI).

Holding throughout (test): NCI-60 one-dose screen, 48 h (100 = growth as untreated, 0 = no growth, -100 = all killed)
What all share (details): 10 µM unless noted

Test [1] deals with SR leukemia.
Test [2] concerns RPMI-8226 leukemia.
The test system of test [3] is OVCAR-8 ovarian.
Test [4] relates to OVCAR-5 ovarian.
The test system of test [5] is OVCAR-4 ovarian.
The test system of test [6] is SK-OV-3 ovarian.
The test system of test [7] is IGROV1 ovarian.
For test [8], the system named is OVCAR-3 ovarian.
Test [9] deals with HS 578T breast.
Test [10] has as its system NCI/ADR-RES ovarian.
Test [11] deals with T-47D breast.
The test system of test [12] is BT-549 breast.
The test system of test [13] is SW-620 colon.
Test [14] deals with MCF7 breast.
Test [15] deals with HCT-116 colon.
Test [16] relates to HCC-2998 colon.
In test [17] the test system is KM12 colon.
The test system of test [18] is MDA-MB-468 breast.
Test [19] concerns MDA-MB-435 melanoma.

The structures appear in SMILES notation. About 83,000 compounds went through this panel and 20% of them were active in at least one assay; those are over-represented in the sample as a whole.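 Cell lines were cultured in 96-well plates, exposed to a single compound concentration, and assessed for percent growth 48 hours later.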 Values without a mark were called inactive. Activity calls are given as the source filed them. How the source made its calls: active means growth percent below 10; inactive means the rest.

Turning to `COc1ccc2c(c1)C(=N/N=C(\C)c1ccc(OC)c(S(N)(=O)=O)c1)C(=O)N2`, the growth is 83.2% in test [1]; 83% in test [2]; 92.7% in [3]; 99.8% in [4]; 96.6% in test [5]; 97.6% in test [6]. Besides, the growth in test [7] is 107%; in test [8] it was 106%; in [9] it was 70.3%; in test [10], 100%; in [11] it was 87%; in test [12], 59%. Moreover, the growth is 93.9% in test [13]; 90.3% in test [14]; 88.6% in test [15]; 111% in test [16]; 97.5% in test [17]; 78.6% in test [18].
On to `COc1ccc(-c2nc3cc(C)ccc3n2CC(=O)N=Nc2c(O)[nH]c3ccc(Br)cc23)cc1`, for which the growth in test [1] is 2.47% (active); in [2] it was 42%; in [3], -61.8% (active); in test [4], -4.99% (active); in [5] it was -18.3% (active); in test [6], 35%. The growth in test [7] was 23.9%; in test [8], 14.9%; in test [9], 20.3%; in [10], -22% (active); in test [11], -2.62% (active); in test [12], -41.5% (active). The growth in test [19] was 2.16% (active); in [13] it was 9.98% (active); in test [15] it was -69.6% (active); in test [16] it was 22.7%; in [17], 11.5%; in test [18] it was -46.6% (active).
With `COc1ccc2[nH]c(=O)c(CSc3nccc(-c4ccc(OC)c(OC)c4)n3)cc2c1`, the growth is 23.1% in test [1]; 14.7% in [2]; 16% in [3]; 52.4% in test [4]; 8.75% (active) in test [5]; 55.8% in test [6]. Moreover, the growth in [7] is 49.8%; in test [8], 41.9%; in test [9] it was -7.63% (active); in [10] it was 23.6%; in test [11], -2.81% (active); in test [12] it was -43.8% (active). The growth in test [19] is 11.4%; in [13], 44.5%; in [15] it was 8.21% (active); in test [16] it was 26.3%; in test [17], 32.2%; in test [18], -12.3% (active).
`COc1c(F)ccc(C(=O)Nc2ccc3nc(NC(=O)C4CCCN(S(=O)(=O)c5cccc(C(F)(F)F)c5)C4)sc3c2)c1F` (configuration not stated): the growth in [1] was 38.4%; in test [2] it was 54.4%; in [3] it was 94.5%; in [4] it was 101%; in test [5], 74.3%; in [6] it was 102%. For the same compound, the growth in test [7] is 77.5%; in [8] it was 88.1%; in test [9], 61.1%; in [10], 84.3%; in test [11], 48.4%; in [12], 54.3%. For the same compound, the growth in test [19] is 87.1%; in [13] it was 99.9%; in test [15], 60.7%; in test [16], 107%; in test [17], 80%; in [18] it was 101%.
As for `O=c1[nH]c2ccccc2cc1CSc1nccc(-c2ccc3ccccc3c2)n1`, the growth is 20.6% in [1]; 52.1% in test [2]; 79.6% in test [3]; 93.7% in test [4]; 80.3% in test [5]; 84.3% in test [6]. Also, the growth in [7] is 89.9%; in test [8], 102%; in [9], 71%; in test [10], 41.7%; in test [11], 41.8%; in test [12], 44.8%. Moreover, the growth in test [13] was 51.2%; in [14], 47%; in test [15], 41.7%; in [16], 83.5%; in test [17], 69.6%; in [18] it was -17.2% (active).
As to `CC1=C(C#N)C2=NNCC(c3ccccc3)=NN2C(c2ccccc2)=C1`, the growth was 96% in [1]; 110% in test [2]; 111% in [3]; 114% in [4]; 112% in test [5]; 101% in test [6]. The growth is 109% in [7]; 111% in test [8]; 107% in test [9]; 112% in test [10]; 98.8% in test [11]; 104% in [12]. For the same compound, the growth was 106% in test [19]; 98% in test [13]; 101% in [15]; 118% in test [16]; 107% in test [17]; 124% in [18].
For the compound `COc1ccc(-c2ccc(SCC(=O)Nc3ccc(S(N)(=O)=O)cc3Br)nn2)cc1`, the growth in test [1] is 92.7%; in test [2], 85.8%; in test [3], 48.7%; in test [4], 99.6%; in test [5], 38%; in [6], 62.3%. Further, the growth in [7] was 105%; in test [8], 98.3%; in test [9], 44.8%; in [10] it was 95.3%; in [11] it was 76.9%; in test [12], 49.3%. The growth in test [19] is 108%; in test [13], 91.3%; in [15] it was 79.4%; in test [16] it was 99.3%; in test [17] it was 88.7%; in test [18], 86.9%.
On to `COc1ccc(/C=C/c2nc3ccccc3c(=O)n2CC(=O)Nc2ccc(Cl)cc2)cc1`, for which the growth in test [1] was 70.8%; in test [2], 84%; in test [3] it was 27%; in test [4], 92.7%; in [5], 17.2%; in test [6], 78.7%. Further, the growth in test [7] is 96.5%; in [8] it was 50%; in [9], 23.3%; in [10], 56.1%; in test [11], 66.5%; in [12] it was 63.6%. The growth is 90.5% in test [19]; 73.9% in test [13]; 35.4% in [15]; 116% in test [16]; 61.3% in test [17]; 98% in test [18].
As to `Cn1cc(-c2cc(N)n3nc(-c4cn(C)c5ncc(Br)cc45)cc3n2)c2cc(Br)cnc21`, the growth in test [1] is -35.1% (active); in [2] it was 5.51% (active); in test [3] it was 14.6%; in [4], 70%; in [5], -47.3% (active); in test [6] it was 104%. The growth in test [7] is 43.5%; in [8] it was -68% (active); in test [9], 55.1%; in test [10], 14.9%; in test [11] it was -4.13% (active); in test [12], 34.8%. Besides, the growth in test [19] was -37.8% (active); in test [13], -68.6% (active); in test [15] it was -76.3% (active); in test [16], -38.3% (active); in test [17], -3.78% (active); in [18], -84.2% (active).
